What all share (assay): PBM binding z-score (relative to random genomic background probes); higher = stronger binding; sequences stand for … in GC…GCGATTGACAGCGTAGAATGAAGG
Assay [1] concerns FXR:RXRa (NR concentration 270 nM, RXRa partner concentration 90 nM). An outline of the steps: (§1)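 Antibodies against each partner of ligand-free nuclear receptor dimers (one per run) detected binding on custom Agilent 4×180K protein-binding microarrays after 1 h incubation. The double-stranded probes had 34-nt variable regions carrying direct-repeat seeds, single-nucleotide variants, half-site ablations and random human genomic background sequences. Binding z-scores, from regression-normalized fluorescence, use the random background probes as reference.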

Assay [2] concerns LXRa:RXRa (NR concentration 270 nM, RXRa partner concentration 90 nM). In outline:
as §1

In assay [3] the test system is LXRa homodimer (NR concentration 270 nM). An outline of the steps:
as §1

For assay [4], the system named is LXRb:RXRa (NR concentration 270 nM, RXRa partner concentration 90 nM). An outline of the steps:
as §1

Assay [5] concerns LXRb homodimer (NR concentration 270 nM). In outline:
as §1

The test system of assay [6] is PPARa:RXRa (NR concentration 270 nM, RXRa partner concentration 90 nM). An outline of the steps:
as §1

Assay [7] has as its system PPARg:RXRa (NR concentration 180 nM, RXRa partner concentration 90 nM). In outline:
as §1

For assay [8], the system named is PPARg:RXRa 270nM:90nM, anti-RXR (NR concentration 270 nM, RXRa partner concentration 90 nM). An outline of the steps:
as §1

Assay [9] relates to PPARg:RXRa 30nM:10nM, anti-RXR (NR concentration 30 nM, RXRa partner concentration 10 nM). An outline of the steps:
as §1

The test system of assay [10] is PPARg:RXRa 90nM:30nM, anti-RXR (NR concentration 90 nM, RXRa partner concentration 30 nM). In outline: as §1
Assay [11] relates to PPARg:RXRa DBDmut IVT, anti-RXR (DBD mutation: RXRa K156A/R161A, NR concentration 270 nM, RXRa partner concentration 90 nM). An outline of the steps:
as §1

The subject of assay [12] is PPARg:RXRa IVT, anti-PPARg (NR concentration 270 nM, RXRa partner concentration 90 nM). An outline of the steps: as §1
Assay [13] deals with PPARg DBDmut:RXRa IVT, anti-PPARg (DBD mutation: PPARg1 K132A/R137A, NR concentration 270 nM, RXRa partner concentration 90 nM). An outline of the steps: as §1
The subject of assay [14] is PPARg DBDmut IVT, anti-PPARg (DBD mutation: PPARg1 K132A/R137A, NR concentration 270 nM). An outline of the steps:
as §1

Assay [15] has as its system PPARg homodimer (NR concentration 180 nM). In outline: as §1
For assay [16], the system named is PXR:RXRa (NR concentration 270 nM, RXRa partner concentration 90 nM). In outline: as §1
The test system of assay [17] is PXR homodimer (NR concentration 270 nM). An outline of the steps:
as §1

In assay [18] the test system is RARa:RXR (NR concentration 270 nM, RXRa partner concentration 90 nM). An outline of the steps:
as §1

The subject of assay [19] is RARa homodimer (NR concentration 270 nM). An outline of the steps: as §1
For assay [20], the system named is RARb:RXRa (NR concentration 270 nM, RXRa partner concentration 90 nM). An outline of the steps: as §1

This passage reports PBM binding z-score results from the supplement of paper PMC6555819.

Turning to AGAACGAGGGCACCCTGAGTTGATAGCAGAGTAG, the PBM binding z-score in [1] is 0.236; in assay [2], 0.52; in [3], -0.169; in assay [4] it was -0.0951; in [5], -0.924; in assay [6], 1.6. Moreover, the PBM binding z-score was found to be 1.55 in assay [7]; 1.27 in [8]; 0.134 in assay [9]; 0.693 in assay [10]; 3.24 in assay [11]; 2.84 in [12]. Besides, the PBM binding z-score in assay [13] is 0.579; in [14], -0.333; in assay [15] it was 0.0786; in assay [16], 1.29; in assay [17], 0.283; in assay [18], 0.732. Moreover, the PBM binding z-score in [19] is -0.996; in assay [20], 2.16.

In the case of AGTCTAAGTTCACTAGGTAACGTAAGATTCAGCT, the PBM binding z-score came out at 2.84 in [1]; 3.02 in assay [2]; 0.822 in [3]; 1.84 in assay [4]; 0.221 in assay [5]; 3.63 in [6]. Further, the PBM binding z-score turned out to be 2.98 in assay [7]; 3.85 in [8]; 1.57 in [9]; 3.02 in assay [10]; 2.75 in assay [11]; 3.66 in [12]. The PBM binding z-score came out at 0.895 in [13]; 1.1 in assay [14]; 1.24 in [15]; 3.63 in [16]; 4.11 in [17]; 1.93 in [18]. In addition, the PBM binding z-score was found to be 0.914 in assay [19] and 3.58 in [20].

On to ACTAGCAGGCCAAGGGTCTCTCAAGATTAGTCCG, for which the PBM binding z-score in assay [1] is -1.54; in assay [2], -0.539; in [3], -0.698; in assay [4], -0.703; in [5] it was -1.05; in assay [6], 0.948. In addition, the PBM binding z-score was determined as 2.49 in assay [7]; 4.52 in assay [8]; 2.15 in assay [9]; 4.55 in assay [10]; 0.281 in [11]; 1.01 in assay [12]. For the same sequence, the PBM binding z-score in assay [13] is -1.04; in assay [14], -0.76; in assay [15], -0.604; in [16], -0.568; in [17] it was -0.576; in assay [18] it was -0.307. Moreover, the figures for the PBM binding z-score in assay [19] and in [20] were -1.21 and 0.516, respectively.

On to TCTTGTAGATCAGCAGGTTAATAAAGCTGGCCAA, for which the PBM binding z-score in [1] was 0.186; in assay [2], 0.321; in assay [3], -0.0562; in assay [4], 0.223; in [5], -0.339; in [6] it was 0.462. In addition, the PBM binding z-score in [7] was -0.26; in assay [8], 1.38; in assay [9], 2.55; in [10], 1.7; in [11], 1.69; in assay [12], 0.368. Further, the PBM binding z-score was 0.134 in assay [13]; 0.645 in assay [14]; -0.332 in [15]; 0.185 in [16]; -0.721 in assay [17]; 0.556 in assay [18]. Also, the PBM binding z-score in [19] was 0.0648; in assay [20], 0.000915.

With CGTCAAAGTTCAACCAAGGTAACGTAAAGCACGC, the PBM binding z-score in [1] turned out to be 7.34; in assay [2] it was 6.27; in [3], 4.15; in assay [4], 4.07; in [5], 1.7; in assay [6], 5.02. The PBM binding z-score stood at 5.31 in assay [7]; 5.53 in [8]; 2.39 in assay [9]; 4.77 in [10]; 0.703 in [11]; 2.22 in [12]. Moreover, the PBM binding z-score in [13] is 0.566; in [14] it was 0.664; in assay [15] it was 3.1; in [16], 5.55; in assay [17] it was 4.15; in assay [18] it was 4.39. Also, the PBM binding z-score worked out at 1.73 in [19] and 5.25 in assay [20].

In the case of ATCACTAGGTAACCAAGTTCAGTGAATGCCGAAC, the PBM binding z-score in assay [1] was 0.163; in [2], 0.618; in assay [3], 0.625; in [4] it was 0.415; in assay [5], -0.134; in assay [6], 1.42. In addition, the PBM binding z-score was 1.82 in assay [7]; 1.3 in [8]; 0.47 in [9]; 0.739 in assay [10]; 4.99 in assay [11]; 4.16 in assay [12]. Moreover, the PBM binding z-score in assay [13] came out at 1.62; in [14], 0.399; in [15] it was 0.811; in assay [16] it was 2.06; in assay [17], 1.73; in [18], 0.23. The results for the PBM binding z-score in assay [19] and in [20] were 0.365 and 1.01, respectively.

Regarding GCTGCTAGGTCAACTGCTGGTCAGCTAAAGCTCG, the PBM binding z-score in assay [1] was 4.1; in assay [2], 3.03; in assay [3], 0.0225; in [4] it was 1.95; in assay [5], -0.0517; in assay [6] it was 3.53. In addition, the PBM binding z-score in [7] is 2.54; in assay [8], 2.94; in [9], 0.291; in assay [10], 1.66; in assay [11], 5.01; in assay [12] it was 4.38. Moreover, the PBM binding z-score in assay [13] was -0.67; in assay [14] it was -1.29; in assay [15], 0.927; in [16], 1.25; in assay [17] it was -0.956; in [18], 2.52. Also, the PBM binding z-score in [19] was -0.88; in assay [20], 4.34.
